Screening data from PubChem BioAssay.
Hits are enriched below; roughly 9% of the tested compounds scored in any of these assays.
HP1b binding inh: HP1-beta chromodomain-methylated histone interaction inhibition. AlphaScreen HP1-beta / biotin-H3K9me3 peptide binding. 0.56% of 390,000 active. Potency, µM (top dose mostly 114 µM), inactives show top-dose activity change, negative = inhibition, hits mostly inhibitors. AID 540317; note: nearly all actives have a fitted effect of over 70% in size
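HP1-beta protein (50 nM final) preincubated 30 min at room temperature with biotinylated H3(1-18)K9me3 peptide (50 nM) in PBS pH 7.4, 0.01% Tween-20, then compound added for 30 min. AlphaScreen streptavidin donor/nickel chelate acceptor beads (10 ug/mL final), 30 min dark, luminescence read.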
G9a block: G9a (human) methyltransferase inhibition; Q96KQ7; G9a H3K9 monomethylation, AlphaScreen, 2 h; Potency, µM (top dose mostly 102 µM), inactives show top-dose activity, negative = inhibition, most hits filed as inhibitors; 8.8% of 350,000 active; note: % is set by controls: 0 for no effect and ±100 for the full control effect; nearly all actives have a fitted effect of over 75% in size
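Quantitative HTS format: methyltransferase activity on a biotin-tagged H3K9 peptide is measured by AlphaScreen, using a rabbit anti-monomethyl-H3K9 antibody with streptavidin donor and anti-IgG acceptor beads. Final levels are 20 nM enzyme, 500 nM peptide, 20 uM SAM; 2 h RT.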
12-LOX inh: ALOX12 (human) lipoxygenase inhibition | P18054 | purified 12hLO, xylenol orange hydroperoxide absorbance | Potency, µM (top dose mostly 108 µM), inactives show at the top dose activity change, negative = inhibition, hits mostly inhibitors | 1.1% of 580,000 active | AID 1671190; note: % is set by controls: 0 for no effect and ±100 for the full control effect
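Purified human 12hLO (150 nM final) in 25 mM Hepes, 0.01% Triton X-100, pH 7.0 was preincubated 15 min at room temperature with compound. Then 40 uM arachidonic acid was added, 30 min. Hydroperoxide was read by Fe-XO absorbance ratio 573/405 nm.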
BAZ2B block: BAZ2B (human) inhibition; Q9UIF8; AlphaScreen BAZ2B-H3K14Ac peptide displacement; Potency, µM (doses to about 114 µM), for inactives: top-dose activity change, negative = inhibition, most hits filed as inhibitors; 4.4% of 360,000 active; note: % is set by controls: 0 for no effect and ±100 for the full control effect; nearly all actives have a fitted effect of over 60% in size
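Compounds, titrated to a top concentration of 110 uM, were incubated 30 min at room temperature with preformed BAZ2B/acetyl-K14 H3 peptide complex (50 nM each). Proximity signal was measured by AlphaScreen after 20 min with beads.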
JMJD2A Tudor: blocks the human JMJD2A Tudor domain; Potency, µM (highest dose often 114 µM), inactives show at the top dose activity change, negative = inhibition, usual class: inhibitors; 4.4% of 390,000 active; AlphaScreen JMJD2A-Tudor / H3K4me3 peptide binding; note: % is set by controls: 0 for no effect and ±100 for the full control effect; nearly all actives have a fitted effect of over 50% in size
Target sequence (O75164 whole entry, looked up, the tested form may be a part): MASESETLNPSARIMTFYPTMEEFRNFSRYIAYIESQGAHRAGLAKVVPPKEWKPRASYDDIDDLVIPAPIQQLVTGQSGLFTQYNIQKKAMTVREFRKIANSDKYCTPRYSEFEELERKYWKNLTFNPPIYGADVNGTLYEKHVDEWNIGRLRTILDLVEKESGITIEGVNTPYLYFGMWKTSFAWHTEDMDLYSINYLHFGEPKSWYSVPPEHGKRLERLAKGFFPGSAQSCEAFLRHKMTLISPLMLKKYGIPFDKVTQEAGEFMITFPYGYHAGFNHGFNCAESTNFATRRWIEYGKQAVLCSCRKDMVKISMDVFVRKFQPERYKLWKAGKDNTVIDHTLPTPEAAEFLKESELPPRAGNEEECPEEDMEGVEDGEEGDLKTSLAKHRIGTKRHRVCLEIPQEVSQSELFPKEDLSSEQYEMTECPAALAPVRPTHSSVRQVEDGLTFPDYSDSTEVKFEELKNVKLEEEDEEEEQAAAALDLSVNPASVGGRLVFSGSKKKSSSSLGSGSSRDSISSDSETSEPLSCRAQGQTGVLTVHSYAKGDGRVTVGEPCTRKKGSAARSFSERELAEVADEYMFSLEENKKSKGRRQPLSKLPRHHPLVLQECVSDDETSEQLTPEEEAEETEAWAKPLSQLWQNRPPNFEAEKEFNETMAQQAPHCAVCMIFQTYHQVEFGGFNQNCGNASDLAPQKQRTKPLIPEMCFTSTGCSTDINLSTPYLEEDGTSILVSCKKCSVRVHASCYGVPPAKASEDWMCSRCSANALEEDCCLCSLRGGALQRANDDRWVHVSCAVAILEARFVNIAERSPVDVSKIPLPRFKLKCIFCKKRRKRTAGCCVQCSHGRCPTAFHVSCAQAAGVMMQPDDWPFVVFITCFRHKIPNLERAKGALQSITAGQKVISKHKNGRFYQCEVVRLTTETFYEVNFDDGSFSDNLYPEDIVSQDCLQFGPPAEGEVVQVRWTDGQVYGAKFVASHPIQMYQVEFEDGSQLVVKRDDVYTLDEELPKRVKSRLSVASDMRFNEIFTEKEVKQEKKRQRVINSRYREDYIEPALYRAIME
PLK1 PBD inh: inhibitors of human PLK1 polo-box domain binding. Potency, µM, without a hit: max response, negative = inhibition, hits mostly inhibitors. P53350. 2.8% of 360,000 active. Plk1 PBD binding of FITC phosphopeptide, fluorescence polarization; note: series mostly up to about 57 µM; % is set by controls: 0 for no effect and ±100 for the full control effect; nearly all actives have a fitted effect of over 65% in size
* hit, by the source's call; ? = inconclusive; . = not tested or not shown; [ ] = dose if it differs, or a comment. Calls come from the whole dose curve; as a rule, active = well fitted curve in the direction sought with a large enough effect; inconclusive = small, poorly fitted or top-dose-only effect, or another doubt; inactive = no such curve, though single readings can be large; an effect the other way counts as inactive or inconclusive. Potency is the fitted concentration of half-maximal effect.

SMILES | HP1b binding inh | G9a block | 12-LOX inh | BAZ2B block | JMJD2A Tudor | PLK1 PBD inh
CCOC(=O)C1=C(N)OC2=C(C(=O)CCC2)C1c1ccco1 (configuration not stated) | 21.7% | ? | -3.8% | -38.4% | -22.0% | -11.9%
O=C1N(c2ccccc2)CCN1c1ccccc1 | 23.9% | -1.5%[0.501 µM] | -3.8% | 9.8% | -1.4% | -11.2%
Cc1ccc(NS(=O)(=O)c2c(C(=O)N3CCCCCC3)c(C)n(C)c2C)cc1C | -8.5% | -6.2% | 5.1% | -29.2% | ? | 21.2µM*
Cc1noc(-c2ccccc2OCC(=O)Nc2cccc([N+](=O)[O-])c2)n1 | -21.3% | ? | -22.1% | ? | 50.1µM* | .
CC1=CC2=NC(=O)/C(=C\c3ccc(-c4ccc(Cl)cc4)o3)C(=N)N2O1 | . | -10.7% | -29.1% | 4.7% | . | .
N#CC1=C(N)SC(N)=C(C#N)C1c1ccoc1 | . | 2µM* | . | 25.1µM* | . | .
Cc1nc(NC(=O)CSc2nnc(-c3ccccc3)c(-c3ccccc3)n2)c(Cl)cc1Cl | 11.9% | ? | -1.2% | ? | -28.8% | 2.2%
CCOC(=O)N1CCC(NC(=O)c2ccc3c(c2)N=C(C)c2ccccc2S3)CC1 | 0.9% | 18.1%[59 µM] | -2.0% | -21.6% | ? | 26.7µM*
O=C1CN(c2ccccc2)C(=S)N1C(=O)c1ccc(Br)cc1 | -22.2% | . | ? | -2.4% | -30.8% | 23.8µM*
COc1cc2c(cc1OC)CN(C(=S)Nc1cccc(Cl)c1C)CC2 | 15.5% | -6.0% | 0.1% | -5.2% | -12.6% | -16.0%
O=C(O)/C=C/c1nc(-c2ccccc2)n2ccccc12 | 5.6% | 11.2µM* | ? | 44.7µM* | -28.4% | -11.0%
CCOCC(=O)Nc1nnc(C2CCCCC2)s1 | -26.6% | ? | ? | 7.5% | -15.4% | 26.7µM*
CCN(CC)C(=O)[C@@H]1CCC[C@@H](NC(=O)c2ccccc2)CN(C)C(=O)C1 | . | . | 26.9%[176 µM] | . | . | .
COCCN(C(=O)CSc1nn(-c2ccc(F)cc2)c(=S)s1)c1c(N)n(CC(C)C)c(=O)[nH]c1=O | 20.7% | 8.91µM* | ? | 9.5% | -12.4% | -5.1%
Cc1ccc(S(=O)(=O)Oc2ccccc2/C=C2\SC(=O)NC2=O)cc1 | 24.6% | 50.1µM* | -21.4% | ? | -17.5% | -16.6%
COc1ccc(C2CC(c3ccc4ccccc4c3)=NN2C(=O)CNC2CCCCC2)cc1 (configuration not stated) | ? | 10µM* | 44.7µM* | 56.2µM* | 22.4µM* | -5.0%
CCN(CC)c1ccc(NC(=O)C2CC3CCC2C3)cc1 (configuration not stated) | ? | 6.31µM* | 0.0% | -67.6% | 79.4µM* | -5.8%
CC(=O)NCCNC(=O)CCCc1nnc2n(C)c(=O)c3sccc3n12 | 11.7% | 0.8%[59 µM] | -23.9% | -1.3% | -13.7% | .
O=C(c1cc(Cl)nc2ccccc12)N1CCN(S(=O)(=O)c2cccc(C(F)(F)F)c2)CC1 | 1.0% | 4.0% | 19.8% | 13.1% | -15.7% | -12.0%
O=c1ncn(C2CCCCC2)c(=O)[nH]1 | 13.4% | . | 10.7% | . | -1.4% | -10.6%
CCOc1ccc(N)cc1OC | -18.3% | 50.1µM* | 2.1% | ? | ? | -13.1%
S=C(c1ccc2c(c1)OCO2)N1CCCCCC1 | 8.8% | 50.1µM* | -22.7% | 3.3% | -14.9% | -15.8%
COc1cc2[nH]c3c(N4CCN(c5ccccn5)CC4)ncnc3c2cc1OC | -8.8% | 44.7µM* | . | ? | -28.1% | 0.3%
N/C(=N\O)c1cn(Cc2ccccc2Cl)c2ccccc12 | -2.2% | -7.1% | 0.5% | -30.6% | -19.9% | 1.3%
Cc1ccc(/C=N/NC(=O)CN2CCN(Cc3ccccc3)CC2)o1 | 26.3% | 11.6% | 143.6% | -16.8% | -8.6% | -1.1%
SMILES | HP1b binding inh | G9a block | 12-LOX inh | BAZ2B block | JMJD2A Tudor | PLK1 PBD inh
Cc1ccc(S(=O)(=O)c2cc3c(=O)n4ccccc4nc3n(C3CCCCC3)c2=N)cc1 | -1.8% | . | 479.2% | -13.4% | -12.5% | -16.7%
O=c1c(Cl)c(Nc2cccc(Cl)c2)cnn1-c1nc2ccccc2s1 | 26.7% | -2.9%[59 µM] | -1.3% | -9.4% | -6.6% | -1.5%
CCN(CC)c1ccc(NC(=O)CSc2nnc3nc(C)cc(C)n23)cc1 | ? | -45.2%[12.7 µM] | -21.4% | -34.7% | -17.1%[11.4 µM] | 16.8µM*
CSc1ccc(C(c2c(C(=O)O)[nH]c3ccccc23)c2c(C(=O)O)[nH]c3ccccc23)cc1 | 15.0% | 20.6%[0.501 µM] | -12.3% | 50.1µM* | -19.3% | 10.6µM*
O=C(c1ccco1)N1CCN(Cc2cccnc2)CC1 | -45.4% | 3.55µM* | ? | 25.1µM* | 3.55µM* | -2.2%
COc1cnc(-c2ccccn2)nc1N(C)c1ccccc1 | 2.4% | ? | -6.2% | 20µM* | 25.1µM* | -8.2%
Cc1ccc(-c2nn(-c3ccccc3)cc2C(=O)N2CCN(C3CCS(=O)(=O)C3)CC2)cc1 (configuration not stated) | 29.7% | 7.08µM* | 200.0% | 7.2% | -4.2% | -0.2%
O=C(Nc1ccc(F)cc1)Nc1c(NC2CCCCC2)c2ccccc2oc1=O | . | . | 2.8% | . | . | .
O=C(NCc1cccs1)c1nc(-c2cccs2)no1 | 32.6% | 7.3% | -0.9% | 1.2% | 2.6% | -4.2%
N=C(N)SC12CC3CC(CC(C3)C1)C2 | . | . | 13.7% | . | . | .
CCCn1c(NC(=O)c2ccccc2)nc2ccccc21 | 78.1% | 58.9%[59 µM] | 25.1% | -1.7% | -1.4% | -7.7%
C=CCn1c(C)csc1=Nc1ccccc1C | 50.1µM* | 50.1µM* | -16.0% | 50.1µM* | 56.2µM* | 29.9µM*
O=C(CN(CCc1ccccc1)S(=O)(=O)c1ccc(Br)cc1)N/N=C/c1ccc2c(c1)OCO2 | 29.2% | 10.5%[59 µM] | 7.4% | 2.6% | -9.3% | -8.9%
CCOC(=O)c1cc(-c2ccc(N)cc2)sc1N | -50.7% | ? | ? | 31.6µM* | 44.7µM* | -19.8%
COC(=O)c1c(-c2cccs2)csc1NC(=O)c1ccc(Br)cc1 | 6.1% | 1.58µM* | ? | -7.3% | -10.6% | .
CCNC(=S)Nc1ccc2c(c1)c(=O)n(C)n2CC=C(C)C | . | . | -23.2% | . | . | 21.2µM*
Cc1cc(C(=O)NP(=O)(N2CC(C)OC(C)C2)N2CC(C)OC(C)C2)c(C)n1C1CC1 (configuration not stated) | -3.4% | 44.7µM* | -15.0% | ? | -14.6% | -9.6%
OC(CN1CCCCC1)c1ccc(Br)cc1 (configuration not stated) | 29.8%[57 µM] | . | 1.3% | . | -3.4% | -15.1%
O=C(CN1C(=O)CSc2ccc(S(=O)(=O)N3CCCCC3)cc21)NCc1cccnc1 | 33.2% | ? | 2.3% | -5.2% | 7.4% | 2.0%
